From the supplement of paper PMC10849652 come the findings set out here.

Of roughly 7,900 targets only a part is listed; those with a hit were picked by preference. About 0.6% of all pairs of compound and target were hits.

UniProt P30291, sequence (P30291 whole entry, looked up): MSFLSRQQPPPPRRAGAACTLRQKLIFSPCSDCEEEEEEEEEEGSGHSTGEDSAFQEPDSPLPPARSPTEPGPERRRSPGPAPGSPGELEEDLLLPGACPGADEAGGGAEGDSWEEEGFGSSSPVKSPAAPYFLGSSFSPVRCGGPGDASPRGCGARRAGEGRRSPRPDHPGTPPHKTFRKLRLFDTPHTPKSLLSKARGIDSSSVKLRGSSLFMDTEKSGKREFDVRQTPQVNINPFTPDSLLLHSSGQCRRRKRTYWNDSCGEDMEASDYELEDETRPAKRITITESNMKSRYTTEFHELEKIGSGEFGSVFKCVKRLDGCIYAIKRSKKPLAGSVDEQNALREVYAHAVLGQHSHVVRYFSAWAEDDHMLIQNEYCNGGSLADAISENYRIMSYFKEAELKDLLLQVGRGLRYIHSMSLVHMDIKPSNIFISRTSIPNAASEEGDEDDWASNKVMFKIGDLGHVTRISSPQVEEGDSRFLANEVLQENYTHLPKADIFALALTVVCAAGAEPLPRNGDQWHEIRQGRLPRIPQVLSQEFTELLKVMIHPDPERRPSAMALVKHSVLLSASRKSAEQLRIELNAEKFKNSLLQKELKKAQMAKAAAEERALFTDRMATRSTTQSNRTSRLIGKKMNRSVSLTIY
UniProt Q9P253, sequence (Q9P253 whole entry, looked up): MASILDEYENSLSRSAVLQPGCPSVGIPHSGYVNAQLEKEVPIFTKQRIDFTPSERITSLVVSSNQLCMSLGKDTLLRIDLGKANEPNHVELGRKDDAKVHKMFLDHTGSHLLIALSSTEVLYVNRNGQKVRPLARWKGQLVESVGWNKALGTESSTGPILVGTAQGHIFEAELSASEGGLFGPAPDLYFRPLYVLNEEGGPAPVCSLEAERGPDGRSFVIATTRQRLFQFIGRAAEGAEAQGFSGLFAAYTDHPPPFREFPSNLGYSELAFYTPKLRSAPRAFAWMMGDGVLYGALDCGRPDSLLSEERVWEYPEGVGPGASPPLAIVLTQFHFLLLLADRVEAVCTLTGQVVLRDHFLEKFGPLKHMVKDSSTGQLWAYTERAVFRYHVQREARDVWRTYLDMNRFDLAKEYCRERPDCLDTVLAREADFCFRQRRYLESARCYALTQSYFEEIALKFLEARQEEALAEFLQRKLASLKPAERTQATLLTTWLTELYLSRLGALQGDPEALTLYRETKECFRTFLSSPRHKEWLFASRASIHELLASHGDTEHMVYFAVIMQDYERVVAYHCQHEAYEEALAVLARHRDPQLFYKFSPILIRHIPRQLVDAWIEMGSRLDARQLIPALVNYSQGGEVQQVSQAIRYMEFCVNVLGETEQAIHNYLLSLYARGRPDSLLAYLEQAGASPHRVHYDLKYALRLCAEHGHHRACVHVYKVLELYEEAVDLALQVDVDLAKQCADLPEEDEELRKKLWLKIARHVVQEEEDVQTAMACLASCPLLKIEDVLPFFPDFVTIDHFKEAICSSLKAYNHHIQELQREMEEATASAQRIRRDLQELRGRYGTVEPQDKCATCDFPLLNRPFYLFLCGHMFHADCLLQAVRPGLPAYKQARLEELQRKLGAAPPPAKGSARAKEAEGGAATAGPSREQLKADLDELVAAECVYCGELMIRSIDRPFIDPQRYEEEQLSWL
UniProt P21796, sequence (P21796 whole entry, looked up): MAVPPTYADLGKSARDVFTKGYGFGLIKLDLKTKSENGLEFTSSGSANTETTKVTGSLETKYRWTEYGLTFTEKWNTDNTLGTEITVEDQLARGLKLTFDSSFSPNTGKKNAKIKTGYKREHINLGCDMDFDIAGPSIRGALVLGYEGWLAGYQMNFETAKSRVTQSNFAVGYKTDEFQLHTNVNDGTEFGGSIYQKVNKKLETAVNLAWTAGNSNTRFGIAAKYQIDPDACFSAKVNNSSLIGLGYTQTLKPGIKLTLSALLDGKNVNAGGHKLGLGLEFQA
UniProt Q9NV66, sequence (Q9NV66 whole entry, looked up): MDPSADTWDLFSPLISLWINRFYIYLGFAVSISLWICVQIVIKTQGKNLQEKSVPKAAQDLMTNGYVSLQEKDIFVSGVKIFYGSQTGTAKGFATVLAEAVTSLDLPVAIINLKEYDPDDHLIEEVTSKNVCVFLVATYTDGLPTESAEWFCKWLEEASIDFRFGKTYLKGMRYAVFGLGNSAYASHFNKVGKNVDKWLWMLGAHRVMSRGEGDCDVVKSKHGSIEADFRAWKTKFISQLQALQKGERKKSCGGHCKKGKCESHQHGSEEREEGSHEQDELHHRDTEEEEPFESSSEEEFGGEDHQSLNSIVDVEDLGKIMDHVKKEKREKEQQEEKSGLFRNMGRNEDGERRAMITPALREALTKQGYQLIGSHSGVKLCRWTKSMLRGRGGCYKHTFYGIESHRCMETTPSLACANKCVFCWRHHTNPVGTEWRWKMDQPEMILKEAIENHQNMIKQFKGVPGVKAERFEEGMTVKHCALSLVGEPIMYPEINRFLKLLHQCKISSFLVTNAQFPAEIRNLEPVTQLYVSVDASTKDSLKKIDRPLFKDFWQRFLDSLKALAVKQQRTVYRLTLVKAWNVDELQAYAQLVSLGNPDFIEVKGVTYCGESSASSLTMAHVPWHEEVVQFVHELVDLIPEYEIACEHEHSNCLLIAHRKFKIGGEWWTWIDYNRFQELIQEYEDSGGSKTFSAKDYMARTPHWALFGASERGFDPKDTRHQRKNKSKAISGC
UniProt Q6VEQ5, sequence (Q6VEQ5 whole entry, looked up): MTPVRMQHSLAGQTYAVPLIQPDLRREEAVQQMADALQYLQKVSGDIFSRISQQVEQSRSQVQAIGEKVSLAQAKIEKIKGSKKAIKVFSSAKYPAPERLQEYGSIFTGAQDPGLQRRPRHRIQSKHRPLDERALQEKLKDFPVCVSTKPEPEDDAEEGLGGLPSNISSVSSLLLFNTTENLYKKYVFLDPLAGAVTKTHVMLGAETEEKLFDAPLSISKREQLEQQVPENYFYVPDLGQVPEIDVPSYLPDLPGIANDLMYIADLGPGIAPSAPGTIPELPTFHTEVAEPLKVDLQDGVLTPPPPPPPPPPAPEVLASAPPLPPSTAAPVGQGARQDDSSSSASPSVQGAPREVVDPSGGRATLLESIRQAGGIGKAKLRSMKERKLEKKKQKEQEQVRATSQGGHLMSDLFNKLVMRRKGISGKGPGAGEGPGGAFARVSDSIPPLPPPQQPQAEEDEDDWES
UniProt Q12888, sequence (Q12888 whole entry, looked up): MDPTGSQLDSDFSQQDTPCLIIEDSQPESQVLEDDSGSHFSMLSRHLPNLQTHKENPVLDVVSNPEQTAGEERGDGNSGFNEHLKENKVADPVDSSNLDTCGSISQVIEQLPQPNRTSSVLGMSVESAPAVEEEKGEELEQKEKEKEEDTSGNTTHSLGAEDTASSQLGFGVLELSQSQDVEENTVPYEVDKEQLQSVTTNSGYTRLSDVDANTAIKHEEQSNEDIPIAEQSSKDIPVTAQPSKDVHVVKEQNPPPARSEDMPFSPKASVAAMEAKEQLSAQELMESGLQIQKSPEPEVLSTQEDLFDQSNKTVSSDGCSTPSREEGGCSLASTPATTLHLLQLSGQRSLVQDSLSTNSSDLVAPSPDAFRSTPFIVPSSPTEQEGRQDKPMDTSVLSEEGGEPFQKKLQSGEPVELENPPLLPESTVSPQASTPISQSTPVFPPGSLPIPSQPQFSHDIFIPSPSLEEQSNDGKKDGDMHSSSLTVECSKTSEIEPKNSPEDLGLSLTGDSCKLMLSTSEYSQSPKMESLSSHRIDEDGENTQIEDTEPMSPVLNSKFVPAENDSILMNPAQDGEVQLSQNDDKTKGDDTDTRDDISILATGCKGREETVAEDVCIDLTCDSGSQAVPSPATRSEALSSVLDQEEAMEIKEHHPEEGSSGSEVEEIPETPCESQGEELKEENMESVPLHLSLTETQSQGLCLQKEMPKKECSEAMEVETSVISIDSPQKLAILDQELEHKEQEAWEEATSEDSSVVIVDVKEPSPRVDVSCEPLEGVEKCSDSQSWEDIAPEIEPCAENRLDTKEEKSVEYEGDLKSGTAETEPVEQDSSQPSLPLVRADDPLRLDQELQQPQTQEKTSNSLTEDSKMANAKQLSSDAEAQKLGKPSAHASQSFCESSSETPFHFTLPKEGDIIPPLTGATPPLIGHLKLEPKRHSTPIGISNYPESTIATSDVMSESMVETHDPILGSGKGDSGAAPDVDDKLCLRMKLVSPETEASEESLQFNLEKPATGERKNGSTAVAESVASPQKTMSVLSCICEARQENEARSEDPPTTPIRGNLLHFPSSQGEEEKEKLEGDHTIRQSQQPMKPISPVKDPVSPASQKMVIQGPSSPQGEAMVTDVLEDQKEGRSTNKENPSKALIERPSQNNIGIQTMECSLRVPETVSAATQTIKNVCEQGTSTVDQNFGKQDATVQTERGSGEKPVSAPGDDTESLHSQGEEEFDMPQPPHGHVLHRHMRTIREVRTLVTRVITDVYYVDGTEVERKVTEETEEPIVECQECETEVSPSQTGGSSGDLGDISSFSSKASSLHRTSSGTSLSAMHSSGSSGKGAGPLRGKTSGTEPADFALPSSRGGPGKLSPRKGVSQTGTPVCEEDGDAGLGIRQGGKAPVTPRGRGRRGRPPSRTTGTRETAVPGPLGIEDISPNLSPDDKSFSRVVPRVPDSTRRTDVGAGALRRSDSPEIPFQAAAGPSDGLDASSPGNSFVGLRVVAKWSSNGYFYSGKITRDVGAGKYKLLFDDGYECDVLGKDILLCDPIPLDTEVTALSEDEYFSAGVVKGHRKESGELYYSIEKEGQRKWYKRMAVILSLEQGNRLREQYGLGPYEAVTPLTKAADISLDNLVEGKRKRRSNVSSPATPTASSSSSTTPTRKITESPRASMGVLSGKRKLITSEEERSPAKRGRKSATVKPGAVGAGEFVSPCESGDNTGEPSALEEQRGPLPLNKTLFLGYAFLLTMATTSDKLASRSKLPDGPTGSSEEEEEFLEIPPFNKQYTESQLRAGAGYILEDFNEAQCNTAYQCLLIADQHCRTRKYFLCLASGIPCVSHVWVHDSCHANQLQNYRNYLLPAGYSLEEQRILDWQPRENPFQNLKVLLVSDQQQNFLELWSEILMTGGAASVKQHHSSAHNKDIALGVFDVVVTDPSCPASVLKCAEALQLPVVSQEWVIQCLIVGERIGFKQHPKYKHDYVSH

Compound in this test: CS(=O)(=O)CCNCc1ccc(-c2ccc3ncnc(Nc4ccc(OCc5cccc(F)c5)c(Cl)c4)c3c2)o1 [lapatinib]
Description: log2 fold change, soluble protein after heating vs DMSO (PISA); higher = thermal stabilisation; K562 cells, 10 uM, 30 min; active = over 0.2 and 3.5 SD of the protein, either way, in both replicates (recomputed). In outline: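 Soluble protein was quantified by TMTpro 16plex LC-MS/MS after channel sums were equalised. It was obtained as the supernatant after 21,000xg for 90 min from pooled aliquots of K562 cells (2×10^6 cells/mL, 10 μM compound, 30 min) heated for 3 min across 48°C-58°C and extracted in PBS with 0.5% NP-40 at 4°C. Thermal stability values are relative to control samples and come from duplicates. They are given as log2 fold changes.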
Regarding VPS18 (UniProt Q9P253), the log2 fold change is 0.033 (inactive).

With TRAPPC11 (UniProt Q7Z392), the log2 fold change was -0.014 (inactive).

For VDAC1 (UniProt P21796), the log2 fold change was 0 (inactive).

TNPO1 (UniProt Q92973): the log2 fold change is -0.005 (inactive).

Regarding UGDH (UniProt O60701), the log2 fold change is -0.036 (inactive).

As for UCHL5 (UniProt Q9Y5K5), the log2 fold change is -0.023 (inactive).

Regarding TP53BP1 isoform 2 (UniProt Q12888), the log2 fold change is 0.028 (inactive).

As for VRK1 (UniProt Q99986), the log2 fold change was -0.059 (inactive).

Regarding WEE1 (UniProt P30291), the log2 fold change is 0.125 (inactive).

As for VTI1A (UniProt Q96AJ9), the log2 fold change was 0.021 (inactive).

With WASHC2A (UniProt Q641Q2), the log2 fold change was 0.02 (inactive).

In the case of TMEM9 (UniProt Q9P0T7), the log2 fold change is 0.04 (inactive).

On to VPS33A (UniProt Q96AX1), for which the log2 fold change is 0.015 (inactive).

As to TMEM70 (UniProt Q9BUB7), the log2 fold change is -0.039 (inactive).

XRCC5 (UniProt P13010): the log2 fold change is 0.024 (inactive).

For the target TRAPPC3 (UniProt O43617), the log2 fold change was 0.023 (inactive).

For the target TNPO3 (UniProt Q9Y5L0), the log2 fold change was -0.035 (inactive).

In the case of TPM2 (UniProt P07951), the log2 fold change was 0.166 (inactive).

With UBE4B isoform 4 (UniProt O95155), the log2 fold change was -0.01 (inactive).

As for USP14 (UniProt P54578), the log2 fold change was 0.031 (inactive).

In the case of VPS50 (UniProt Q96JG6), the log2 fold change is -0.006 (inactive).

Regarding TMEM87B (UniProt Q96K49), the log2 fold change was 0.026 (inactive).

For the target TMEM263 (UniProt Q8WUH6), the log2 fold change is -0.045 (inactive).

As for TYW1 (UniProt Q9NV66), the log2 fold change is 0 (inactive).

Take VPS33B (UniProt Q9H267): the log2 fold change is 0.011 (inactive).

Consider TMEM164 (UniProt Q5U3C3), for which the log2 fold change was -0.06 (inactive).

With WASH2P (UniProt Q6VEQ5), the log2 fold change is 0.016 (inactive).

As to TOMM5 isoform 2 (UniProt Q8N4H5), the log2 fold change is -0.016 (inactive).

TRIP10 isoform 2 (UniProt Q15642): the log2 fold change was -0.083 (inactive).

On to TMEM106B (UniProt Q9NUM4), for which the log2 fold change is -0.005 (inactive).

Take TMTC3 (UniProt Q6ZXV5): the log2 fold change was 0.053 (inactive).

Consider USP24 (UniProt Q9UPU5), for which the log2 fold change is 0.019 (inactive).

Take VWA8 (UniProt A3KMH1): the log2 fold change is 0 (inactive).

Consider UBLCP1 (UniProt Q8WVY7), for which the log2 fold change was 0.021 (inactive).

VARS2, A0A0G2JL52: the log2 fold change was 0.022 (inactive).

Regarding TRMT10A (UniProt Q8TBZ6), the log2 fold change was 0.03 (inactive).
